We go through 58 compounds from paper PMC4336329 (PLoS ONE, 2015).

Hit rate of the full screen: of about 310,000 compounds, about 2,200 (0.71%) showed an effect of 50% or more. The effect is printed as a negative number. Shown is part of a subset that was picked to be rich in strong results.

The target of this experiment is human ether-à-go-go-related gene (hERG) potassium channel (human, UniProt Q12809). Description: primary screen, population patch clamp on CHO cells stably expressing hERG; higher = less effect of the substance.
human ether-à-go-go-related gene (hERG) potassium channel, sequence (Q12809 whole entry, looked up): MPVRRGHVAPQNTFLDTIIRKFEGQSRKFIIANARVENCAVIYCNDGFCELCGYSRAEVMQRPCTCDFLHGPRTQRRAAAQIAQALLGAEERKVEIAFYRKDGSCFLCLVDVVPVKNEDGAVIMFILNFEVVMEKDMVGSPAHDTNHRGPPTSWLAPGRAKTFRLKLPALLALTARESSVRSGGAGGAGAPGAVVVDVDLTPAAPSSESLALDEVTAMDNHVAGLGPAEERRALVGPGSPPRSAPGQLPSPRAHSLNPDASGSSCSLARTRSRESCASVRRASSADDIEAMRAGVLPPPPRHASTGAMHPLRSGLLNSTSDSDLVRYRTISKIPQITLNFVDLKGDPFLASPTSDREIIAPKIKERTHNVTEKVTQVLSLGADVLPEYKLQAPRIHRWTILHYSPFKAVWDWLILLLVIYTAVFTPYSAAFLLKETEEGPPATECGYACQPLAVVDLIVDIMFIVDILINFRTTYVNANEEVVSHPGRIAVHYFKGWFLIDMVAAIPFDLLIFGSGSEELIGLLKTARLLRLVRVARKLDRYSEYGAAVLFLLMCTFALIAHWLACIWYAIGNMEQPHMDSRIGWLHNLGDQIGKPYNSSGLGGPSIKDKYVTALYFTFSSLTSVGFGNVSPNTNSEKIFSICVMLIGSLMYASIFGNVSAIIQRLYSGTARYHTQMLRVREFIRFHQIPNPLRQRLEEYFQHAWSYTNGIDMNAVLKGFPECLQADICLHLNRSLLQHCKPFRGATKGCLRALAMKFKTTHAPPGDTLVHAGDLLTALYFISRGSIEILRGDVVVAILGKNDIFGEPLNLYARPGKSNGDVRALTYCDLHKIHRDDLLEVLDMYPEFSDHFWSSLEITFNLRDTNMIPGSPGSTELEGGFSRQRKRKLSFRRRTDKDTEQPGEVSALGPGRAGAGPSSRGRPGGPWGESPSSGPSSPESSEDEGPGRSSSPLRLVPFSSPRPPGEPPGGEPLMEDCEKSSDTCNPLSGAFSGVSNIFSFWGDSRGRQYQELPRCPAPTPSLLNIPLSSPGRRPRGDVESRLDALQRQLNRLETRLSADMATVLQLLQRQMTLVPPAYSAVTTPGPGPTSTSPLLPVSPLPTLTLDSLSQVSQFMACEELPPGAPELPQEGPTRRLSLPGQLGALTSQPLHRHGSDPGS
For `CN1CCN(CCN2CCn3c2nc2ccccc23)CC1.Cl`, the “hERG current change (%, negative = inhibition) at 1uM” value turned out to be 5.64%. For `CCN1CCCC1Cn1cnc2c([nH]c3ccc(Cl)cc32)c1=O` (stereo not shown) the value was -69.4%; for `O=[N+]([O-])c1cc([N+](=O)[O-])c2nonc2c1Nc1ccc(O)cc1`, 2.03%; for `CCOC(=O)c1c(NC(=S)Nc2ccccc2)sc2c1CCN(C)C2`, -62.8%.

Turning to `Cc1cnc(C(=O)OCC(=O)Nc2cc(S(=O)(=O)N3CCCCC3)ccc2Cl)cn1`, the “hERG current change (%, negative = inhibition) at 1uM” value is on record as 19.4%.

For `O=C1CCN(CCCc2ccccc2)CCN1[C@H](CO)Cc1ccccc1`, the “hERG current change (%, negative = inhibition) at 1uM” value was found to be -12%.

With `O=C(NCCN1CCN(c2ccccc2)CC1)c1cccn2c(=O)c3ccccc3nc12`, the “hERG current change (%, negative = inhibition) at 1uM” value is -10.8%. For `COc1ccc(CNC(=O)C(C)N2C(=O)NC(c3ccccc3)(c3ccccc3)C2=O)cc1` (stereo not shown), the “hERG current change (%, negative = inhibition) at 1uM” value is recorded as -56.1%. With `COc1ccc(OCCCN2CCCC(C)C2)cc1` (stereo not shown) the figure was -2.33%. With `CCOC(=O)C1CCN(CC(O)COc2ccc(C(C)=O)cc2)CC1.Cl` (stereo not shown) the figure was -30.4%.

As for `COC(=O)C1=CN(Cc2ccc(OC)c(OC)c2)C=C(C(=O)OC)C1c1ccc(F)cc1`, the “hERG current change (%, negative = inhibition) at 1uM” value is given as 4.21%. For `O=C(c1ccc2c(c1)OCO2)C1CCCN(Cc2c(F)cccc2Cl)C1` (stereo not shown) the value was 0.9%; for `COc1ccc(C(=O)N2CCN(Cc3ccccc3[N+](=O)[O-])CC2)cc1.O=C(O)C(=O)O`, -20.9%; for `COc1ccc(CN2CCC(C(=O)Nc3ccc(Oc4ccccc4)nc3)CC2)cc1F`, -37.8%. With `Cc1ccc2nc(-c3ccccn3)oc2c1` the figure was 12.6%; with `Cc1cccc(NC(=O)CN2CCN(C(=O)C3CCC3)CC2)c1C`, -7.56%; with `COc1cc(CN2CCN(CCCc3ccccc3)CC2CCO)cc(OC)c1` (stereo not shown), -46.8%. For `CCOc1ccc(NC(=O)CN(C)C(=O)c2ccc(NC3CC3)c([N+](=O)[O-])c2)cc1OCC` the value was -18.3%; for `CCc1ccccc1NC(=O)CN1CCN(C(=O)C2CCN(C(=O)/C=C/c3ccccc3)CC2)CC1`, -74.5%.

On to `Cc1ccc2nc(-c3ccccc3)nc(SC(C)C(=O)NCc3cccs3)c2c1` (stereo not shown), for which the “hERG current change (%, negative = inhibition) at 1uM” value worked out at 16.6%. With `CSc1nnc(-c2ccc(O)cc2)n1C` the figure was -1.62%. `CCOc1ccc(NC(=O)CN2CCN(CC(=O)Nc3ccccc3OC)CC2)cc1`: the “hERG current change (%, negative = inhibition) at 1uM” value is recorded as -30.9%.

`COCc1nc(-c2ccc(-c3ccc(C)cc3)nc2OC)no1`: the “hERG current change (%, negative = inhibition) at 1uM” value came to 4.81%. On to `O=C(Nc1ccnn1C1CCN(C/C=C/c2ccccc2)CC1)c1cccc(F)c1`, for which the “hERG current change (%, negative = inhibition) at 1uM” value is -58.5%. With `CCOc1cc(/C=C2/C(=N)N3C(=NC2=O)SN=C3S(C)(=O)=O)ccc1OS(=O)(=O)c1ccccc1` the figure was 17.3%. For the compound `O=C(CCCCCn1c(SCc2ccncc2)nc2ccccc2c1=O)NCc1ccco1`, the “hERG current change (%, negative = inhibition) at 1uM” value is on record as -88.4%. For `CCCCCC(=O)Nc1cccc(-c2nc3ncccc3o2)c1` the value was 0.93%; for `O=C(OCc1ccc(F)cc1)c1cc(S(=O)(=O)N2CCCCC2)ccc1N1CCOCC1`, 4.59%.

In the case of `COc1ccc(N2C(=O)C(Cl)=C(Nc3ccccc3OC)C2=O)cc1`, the “hERG current change (%, negative = inhibition) at 1uM” value came out at 2.56%. For `COc1ccc(NC(=O)c2cccn(CC=C(C)C)c2=O)cc1` the value was 11.5%. For `CC(NCC(=O)Nc1ccccc1C(=O)NC1CC1)c1ccc(S(C)(=O)=O)cc1` (stereo not shown) the value was 10.9%; for `O=c1c2[nH]c3ccc(Cl)cc3c2ncn1CCN1CCCCC1`, -43.9%; for `CCN(CC)c1ccc(CNc2nc3ccccc3n2CCN2CCOCC2)cc1`, -76.1%.

As to `NC(=O)c1ccccc1NC(=O)CN1CCN(Cc2ccccc2)CC1`, the “hERG current change (%, negative = inhibition) at 1uM” value is -77.7%.

For the compound `Cn1cc(/C=N/NC(=O)c2ccc(C#N)cc2F)c2ccccc21`, the “hERG current change (%, negative = inhibition) at 1uM” value was found to be 12.6%. For `CCOc1ccc(C(=O)N2CCCC2)cc1` the value was 10.9%; for `Cn1c(CCN2CCOCC2)nc2cc(NC(=O)COc3ccc(Cl)cc3)ccc21`, 2%; for `Cc1cc(C(=O)NC2CCCCCCC2)ccc1[N+](=O)[O-]`, 13.3%. For `CCCC(C(=O)NC(C)(C)CC)N(CC1CCCO1)C(=O)CNS(=O)(=O)c1ccc(F)cc1` (stereo not shown) the value was -12.1%. For `O=C(COc1ccc(-n2cnnn2)cc1)N1CCN(c2ccc(F)cc2)CC1` the value was -60.3%.

Consider `Cc1c(C(=O)OCC(=O)Nc2ccc(C(N)=O)cc2)cccc1[N+](=O)[O-]`, for which the “hERG current change (%, negative = inhibition) at 1uM” value is listed as 11%. Turning to `Cc1cc(N2CCN(c3ccccc3Cl)CC2)n2cc(-c3ccccc3)nc2n1`, the “hERG current change (%, negative = inhibition) at 1uM” value is recorded as -2.03%. For `CCOC(=O)C1(CCOc2ccccc2)CCN(Cc2ccc(OCC)c(CO)c2)CC1` the value was -82.4%; for `COc1ccc(/C=C(\NC(=O)c2ccc(C)cc2)C(=O)NCCCN2CCOCC2)cc1OC`, 14.1%; for `Cc1ccc(CN2CCC(c3cc(-c4cccs4)n[nH]3)CC2)cc1`, -85.6%.

Consider `CCOC(=O)N1CCN(C(C)C(=O)c2c[nH]c3ccccc23)CC1` (stereo not shown), for which the “hERG current change (%, negative = inhibition) at 1uM” value is given as -0.111%.

Consider `COc1ccc(C(=O)N2CCN(C3CCN(Cc4ccccc4)CC3)CC2)cc1OC`, for which the “hERG current change (%, negative = inhibition) at 1uM” value is -14.5%.

Turning to `Cc1cc(=O)n(C)c(=O)n1CCCCOc1cccc([N+](=O)[O-])c1`, the “hERG current change (%, negative = inhibition) at 1uM” value was determined as 9.25%. For `COc1ccc(-n2c(-c3ccc(Br)cc3)c[n+]3c2SC(C)C3)cc1.[Br-]` (stereo not shown) the value was -26%; for `O=C(Nc1cccc(Cl)c1N1CCOCC1)c1ccc([N+](=O)[O-])o1`, 3.63%. For `CCOC(=O)c1cnc2c(OC)cccc2c1Oc1ccccc1` the value was 11%; for `CCCN=C(C)c1c(-c2ccccc2)[nH]n(-c2nc3ccccc3s2)c1=O`, 7.75%; for `Fc1ccc(N2Cc3ccsc3C=N2)cc1`, 9.09%. With `COc1ccc(CN2CCN(Cc3ccccc3F)CC2)c(OC)c1.O=C(O)C(=O)O` the figure was -36%; with `c1ccc(CSc2nnc3c(n2)OC(c2ccco2)Nc2ccccc2-3)cc1` (stereo not shown), 14.9%. `CCOC(=O)C1=C(C)NC(C)=C(C(=O)OCC)C1c1ccc(Br)o1`: the “hERG current change (%, negative = inhibition) at 1uM” value stood at 9.3%.

Regarding `COc1ccc(C2c3ccc(O)cc3Oc3ncn(Cc4ccco4)c(=N)c32)cc1OC` (stereo not shown), the “hERG current change (%, negative = inhibition) at 1uM” value is -75.9%.

`CCN(Cc1ccccc1)C(=O)C1CCN(C/C(C)=C/c2ccccc2)CC1.O=C(O)C(=O)O`: the “hERG current change (%, negative = inhibition) at 1uM” value is -31%.
